Results on 74 molecules are retold here after PubChem BioAssay AID623868 (Vanderbilt High Throughput Screening Facility, 2012).

Hit rate of the full screen: of about 2,100 compounds, about 760 (36%) were called active. The list is a sample of the results. Unmarked numbers belong to inactive results.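 Rule for the calls: active = thallium-flux fluorescence traces judged by eye to show enhanced or reduced glutamate response, manual score 1 or -1, so both directions (some results past the limit were not filed as active); inactive = the rest, including fluorescent or raised-baseline compounds.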

This assay is described as follows: non-GIRK thallium flux modulation in mGlu8 cells, confirmation, counter-screen for GIRK activator project, cell-based, HEK-293 rmGlu8, no GIRK (AID 623868).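 Note: extra codes mark interference with 3 for fluorescent and 4 for baseline rise.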 To be noted: thallium flux fluorescence, at 10 µM, actives lie on both sides, codes: 1 enhancer, -1 blocker, 0 none, thallium stimulus containing EC20 glutamate. Background: The purpose of a counterscreen is to sort out artefacts and off-target activity.
Take `CN(C)c1ccc(/C=N\NC(=S)SCN2C(=O)C3CCC(C)(C2=O)C3(C)C)cc1` (centres undefined): the manual score was 0.5.

As for `O=C(Nn1cnnc1)c1cc2cc(Br)ccc2oc1=O`, the manual score is 0.

`CCNC(=S)Nc1scc(-c2ccccc2)c1C(=O)OCC`: the manual score was 1 (active).

As to `CCOC(=O)C(C)Oc1ccc2c(CC)cc(=O)oc2c1C` (centres undefined), the manual score is -0.5.

With `Cc1onc(-c2ccccc2)c1C(=O)NNC(=S)NC(=O)c1ccc(Br)cc1`, the manual score is 1 (active).

As for `C/C(=N\NC(=O)c1csc(C)c1C)c1ccc(Cl)s1`, the manual score is 1 (active).

On to `Cc1ccc(C(=O)CC(=O)c2cc(Cl)ccc2O)cc1`, for which the manual score is 0.

On to `CC(C)CCn1c(CN2CCN(Cc3ccccc3)CC2)nc2c1c(=O)[nH]c(=O)n2C`, for which the manual score is 0.

In the case of `CN(C)c1nc2ccccc2c(N)c1-c1ccccc1`, the manual score was 0.

With `Cc1[nH]n(-c2cccc3ccccc23)c(=O)c1/C=N/c1sc2c(c1C#N)CCC2`, the manual score is 1 (active).

Consider `O=C(c1cccc(F)c1)N1CCN(C(=O)c2cc(-c3ccc(Cl)cc3Cl)on2)CC1`, for which the manual score was 0.

On to `Cc1ccccc1C(=O)NNC(=S)NC(=O)COc1ccccc1`, for which the manual score is 1 (active).

Turning to `Cc1cccc(NC(=S)NC(=O)CCc2ccccc2)c1`, the manual score was 1 (active).

Regarding `CCc1ccc(NCc2cc3c(C)nn(-c4ccccc4)c3[nH]c2=O)cc1`, the manual score was 0.

As to `N#Cc1c(-c2ccco2)nc(SCc2ccc(F)cc2)[nH]c1=O`, the manual score is -1 (active).

Turning to `CCNC(=S)N/N=C/c1c(Cl)cccc1Cl`, the manual score is 1 (active).

Regarding `S=c1[nH]nc(-c2ccco2)n1/N=C/c1cccc(Cl)c1Cl`, the manual score is 1 (active).

On to `O=C(Nc1ccc2c(c1)OCCO2)NC12CC3CC(CC(C3)C1)C2`, for which the manual score is 0.

`Cc1ccccc1NC(=S)NNC(=O)c1csc2c1CCC(C)C2` (centres undefined): the manual score was 1 (active).

On to `O=S(=O)(c1ccc(Cl)c(F)c1)N1CCC(c2nc(-c3ccncc3)no2)CC1`, for which the manual score is 0.

Take `CON(c1nc(Cl)nc(N(C)C)n1)S(=O)(=O)c1ccccc1Cl`: the manual score was 0.

Consider `O=C(Nc1nnc(-c2cccs2)o1)c1cccc(Oc2ccccc2)c1`, for which the manual score was 1 (active).

`O=C(Nc1ccccc1N1CCCCC1)c1ccccc1F`: the manual score was 0.

Regarding `Cc1ccccc1C(=O)N/N=C/c1ccc([N+](=O)[O-])s1`, the manual score is 0.

For `COC(=O)c1ccccc1NC(=S)NC(=O)COc1ccc(C)cc1`, the manual score is 0.

As to `Cc1cc(C=C2C(=O)c3ccccc3C2=O)c(C)n1-c1ccccc1`, the manual score was 3.

Regarding `O=c1c2ccccc2nc(-c2ccccc2)n1/N=C/c1ccc([N+](=O)[O-])cc1`, the manual score was 0.

As for `Cc1nc2c(-c3ccccc3)c(C)[nH]n2c(=O)c1Cl`, the manual score is 0.

`COC(=O)c1c(NS(=O)(=O)c2cccs2)sc2c1CCCC2`: the manual score is 1 (active).

As to `CC(C)Oc1cccc(C(=O)NC(=S)N2CCN(c3ccc(C(F)(F)F)cc3[N+](=O)[O-])CC2)c1`, the manual score was 1 (active).

As for `COC(=O)c1ccc(Cl)c(NC(=O)CN2CCN(C)CC2)c1`, the manual score was 0.

Take `COC(=O)c1ccccc1NC(=O)Nc1cnccn1`: the manual score is 0.

Turning to `COc1ccc(OC)c(NC(=O)C2CC(=O)N(c3ccc(Br)cc3)C2)c1` (centres undefined), the manual score was 0.

For the molecule `Nn1c(SC/C=C/c2ccccc2)nnc1-c1ccccn1`, the manual score is 0.

As for `CCCCCCc1cc2cc(-c3nnc(-c4cc(OC)c(OC)c(OC)c4)o3)c(=O)oc2cc1O`, the manual score was 3.

For `CC1=NCCN1S(=O)(=O)c1cc(Cl)ccc1Cl`, the manual score is 0.

Take `CC(C)Oc1ccccc1C1Nc2ccccc2C(=O)N1c1ccc2c(c1)OCCO2` (centres undefined): the manual score is 0.

Regarding `Cc1cccc2c1nc(-c1ccccc1)n1cnnc21`, the manual score was 0.

With `Cc1sc2c(c1C)CN(C1CC(C)(C)NC(C)(C)C1)CN2C(=O)c1ccco1`, the manual score was 0.

`C/C(=N/NC(=S)Nc1ccccc1)c1ccc2c(c1)OCO2`: the manual score was 1 (active).

Regarding `CC(C)COc1ccc(Cc2cnc(N)nc2N)cc1`, the manual score is 0.

With `Cc1[nH]n2c(=O)cc(C(C)(C)C)nc2c1-c1ccccc1`, the manual score is 1 (active).

Take `CCOC(=O)N/N=C/c1c(C)nn(-c2ccccc2Cl)c1Cl`: the manual score was 0.

Consider `Clc1cccc(CSc2nc3ccncc3[nH]2)c1`, for which the manual score was 0.

As to `O=C(NCCCn1ccnc1)Nc1ccc(Cl)c(Cl)c1`, the manual score is 0.

With `COCCNC(=O)CN1C(=O)CSc2ncccc21`, the manual score was 0.

For `CC(C)(C)c1ccc(CN2C3=NCCCN3c3ccccc32)cc1`, the manual score was 0.

`O=c1[nH]c(CS(=O)(=O)c2ccccc2)nc2ccccc12`: the manual score was 0.

Consider `CCOC(=O)C1=C(CC)Nc2ccccc2N=C1NC(=O)c1ccc(S(=O)(=O)N(C)C)cc1`, for which the manual score was -0.5.

Turning to `CC1CCCC(NC(=S)NC(=O)c2cncc(Br)c2)C1C` (centres undefined), the manual score was 1 (active).

Regarding `C/C(CC(O)c1ccc2ccccc2n1)=N/O` (centres undefined), the manual score is 0.

As for `CCOC(=O)C1=C(NC(=S)NC(=O)c2ccccc2)c2ccccc2CC1C(C)C` (centres undefined), the manual score was 0.

In the case of `CCn1c(-c2cc3ccccc3cc2O)n[nH]c1=S`, the manual score is 0.

Take `CC1CC(=S)Nc2ccccc2N1Cc1ccccc1` (centres undefined): the manual score is 0.

As for `N#CC(C#N)=C1C=C2C=C(N3CCCCC3)CCC2CC1` (centres undefined), the manual score was 3.

In the case of `CSC1=NSC2=NC(=O)/C(=C/c3coc4ccccc4c3=O)C(=N)N12`, the manual score was 3.

Turning to `COc1ccc2[nH]c(C)c(C(=O)CN3CC(C)OC(C)C3)c2c1` (centres undefined), the manual score was 0.

As for `S=C(NN=C(C1CC1)C1CC1)Nc1ccccc1`, the manual score is 0.

Consider `CCOC(=O)c1c(-c2ccc(C)o2)csc1NC(=S)NC(=O)c1cccs1`, for which the manual score is 0.

Turning to `Cc1cccc(S(=O)(=O)NC(Cc2c[nH]c3ccccc23)C(=O)O)c1` (centres undefined), the manual score is 0.

With `Cc1cccc(OCC(=O)NC(=S)N2CCCc3ccccc32)c1`, the manual score was 1 (active).

For the molecule `Cc1ccc(S(=O)(=O)N/N=C/c2ccc(OC3CSC3)cc2)cc1`, the manual score was 0.

In the case of `Cc1ccc(OCC(=O)NNC(=O)C(=O)NC(C)(C)C)cc1`, the manual score is 1 (active).

For `Cc1ccc(NC(=S)NNc2ncc(C(F)(F)F)cc2Cl)c(C)c1`, the manual score was 1 (active).

On to `O=C(c1ccc(Br)o1)N1CCN(c2ccc3nnc(-c4ccc(F)cc4)n3n2)CC1`, for which the manual score was -1 (active).

For the molecule `CCCCCn1nc(-c2ccccc2)c2nc3ccccc3nc21`, the manual score was 3.

Regarding `CCn1c(=S)[nH]c2nc3c(cc2c1=O)CCCC3`, the manual score is 1 (active).

Consider `CCCn1nnnc1NC(=O)c1ccc2ccccc2c1`, for which the manual score was 1 (active).

Regarding `CN1CCN(c2ccccc2NS(=O)(=O)c2ccc3c(c2)CCN3C(=O)C2CCC2)CC1`, the manual score is 0.

Regarding `COC(=O)c1sccc1NC(=O)CSc1ccccc1NS(=O)(=O)c1cc(Cl)ccc1Cl`, the manual score was 1 (active).

With `CCc1c(C)c(C#N)c2nc3ccccc3n2c1NCc1ccco1`, the manual score was -1 (active).

Turning to `CSc1cccc(NC(=O)CN(c2ccc(C)cc2C)S(C)(=O)=O)c1`, the manual score is 0.

Take `O=C(Nc1nnc(-c2ccc3c(c2)CCCC3)o1)c1ccccc1`: the manual score is 1 (active).

As for `CC(=O)c1c(C(C)=O)c(C)n(-c2nc(-c3cccs3)c(C)s2)c1C`, the manual score was 0.
